G9a block – blocks human histone lysine methyltransferase G9a. Q96KQ7. G9a H3K9 monomethylation, AlphaScreen, 2 h. Potency, µM (series often up to 102 µM), inactives show at the highest dose activity, negative = inhibition, most hits filed as inhibitors. 8.8% of 350,000 active; note: potency is the fitted concentration of half-maximal effect; nearly all actives have a fitted effect of over 75% in size
Target sequence (Q96KQ7 913-1193 limits assumed): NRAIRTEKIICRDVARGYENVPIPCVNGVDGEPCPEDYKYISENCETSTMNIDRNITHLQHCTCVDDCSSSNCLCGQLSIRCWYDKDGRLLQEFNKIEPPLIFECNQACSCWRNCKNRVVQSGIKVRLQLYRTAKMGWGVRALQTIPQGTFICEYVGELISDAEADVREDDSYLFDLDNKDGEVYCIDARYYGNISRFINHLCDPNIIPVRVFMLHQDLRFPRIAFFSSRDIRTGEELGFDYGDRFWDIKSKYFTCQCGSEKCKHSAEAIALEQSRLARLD
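Step 1: enzyme (final 20 nM) with compound, 15 min RT. Step 2: substrate peptide 500 nM and SAM 20 uM, 2 h RT. Step 3: anti-H3K9me1 antibody and AlphaScreen beads, 10 min, then plate read.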
Coupling enz – coupling enzyme interference in Giardia aldolase counter-screen. coupling enzyme system counterscreen, AmpLite Red fluorescence. activity change, negative = inhibition, % at 58.2 µM, hits read low. 0.67% of 290,000 active. AID 2472; in the data active = activity change below about -30%
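First, compound is pin-transferred into glyceraldehyde-3-phosphate coupling-enzyme reagent at 57.5 uM final and held 10 min at RT. Next, substrate, coupling system and AmpLite Red are added. After 20 min RT, fluorescence (525/598 nm) is read.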
Tau fluor counter – counter-screen for tau fibril formation inhibitors; tau K18 P301L Alexa594 fluorescence, heparin fibrillization; Potency, µM (titrated, usually from 57.7 µM), for the others: at the highest dose activity change, negative = decrease; 0.93% of 280,000 active; note: potency is the fitted concentration of half-maximal effect; nearly all actives have a fitted effect of over 55% in size
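Human K18 P301L tau (15 uM unlabeled plus 0.24 uM Alexa 594-labeled, final) in 100 mM sodium acetate pH 7 was mixed with compound and 20 uM heparin and incubated 6 hr at 37 C.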
Sfp PPTase inh – inhibitors of Bacillus subtilis Sfp phosphopantetheinyl transferase; Q9F4F7; Biochemical Sfp PPTase activity, qHTS; Potency, µM, for inactives: largest response in the series, negative = inhibition, usual class: inhibitors; 3.5% of 310,000 active; AID 1490;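 note: the enzyme is Sfp with the accession as filed and its product quenches rhodamine fluorescence; potency is the fitted concentration of half-maximal effect; 0% = enzyme reaction without inhibitor and -100% = no enzyme wells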
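Fluorescence-quenching assay: 15 nM Sfp-PPTase preincubated 15 min at room temperature with compound, then 5 uM rhodamine-CoA and 12.5 uM BHQ-2-labelled YbbR peptide added. Fluorescence (ex 525/em 598 nm) read at start and after 30 min; difference gives rate.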
Tau ThT inhib – blocks human tau fibril formation measured by thioflavin T. P10636. recombinant tau K18 P301L, heparin-induced fibrillization, ThT fluorescence. Potency, µM (doses to about 57.4 µM), inactives show at the top dose activity, negative = inhibition, most hits filed as inhibitors. 2.1% of 270,000 active; note: potency is the fitted concentration of half-maximal effect; nearly all actives have a fitted effect of over 55% in size
Target sequence (P10636 561-689 P618L limits assumed): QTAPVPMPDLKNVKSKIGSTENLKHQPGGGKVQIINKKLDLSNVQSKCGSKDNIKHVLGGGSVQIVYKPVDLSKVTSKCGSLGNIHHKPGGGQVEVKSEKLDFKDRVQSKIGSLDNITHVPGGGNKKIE
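Using a mix of unlabeled (15 uM) and Alexa 594-labeled (0.24 uM) tau K18 P301L, heparin-triggered fibrillization over 6 hr at 37 C was scored by ThT fluorescence.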
Tau FP inhib – blocks human tau fibril formation measured by polarization. K18 P301L tau heparin fibrillization, Alexa594 FP, 6 h. Potency, µM (top dose mostly 57.7 µM), without a hit: top-dose activity, negative = inhibition, usual class: inhibitors. 0.39% of 280,000 active. P10636. AID 1468; note: potency is the fitted concentration of half-maximal effect; nearly all actives have a fitted effect of over 55% in size
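Heparin (20 uM) drove fibril formation of recombinant tau K18 P301L, 15 uM unlabeled with 0.24 uM Alexa 594 label, for 6 hr at 37 C in 100 mM sodium acetate pH 7. Fluorescence polarization (555/632 nm) read 1 hr after 30 uM ThT.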
* = called active by the depositor; ? = inconclusive; · = not tested or not shown; [ ] = dose if it differs, or a comment. Most compounds without a hit are left out; they make up all but 11% or so of the library. Unless noted, calls come from the whole dose curve; as a rule, active = well fitted curve in the direction sought with a large enough effect; inconclusive = small, poorly fitted or top-dose-only effect, or another doubt; inactive = no such curve, though single readings can be large; an effect the other way counts as inactive or inconclusive. Unless noted, % is set by controls: 0 for no effect and ±100 for the full control effect.

SMILES | G9a block | Coupling enz | Tau fluor counter | Sfp PPTase inh | Tau ThT inhib | Tau FP inhib
CCN(CCNC(=O)C1CCN(c2nnc(-n3cccc3)s2)CC1)c1ccccc1 | 16µM* | -1 | -23% | 11% | ? | 1%
CCOc1ccc(NC(=O)CN(C)C(=O)c2cn(-c3ccccc3)nc2-c2cccs2)cc1OCC | -4%[0.501 µM] | · | · | 1% | · | ·
CCn1c(CSCc2ccccc2)n[nH]c1=S | 7.1µM* | 2 | 1% | 10% | 4% | -5%
C[C@]12CCC(=O)C=C1CC[C@@H]1[C@@H]2[C@@H](O)C[C@@]2(C)[C@H]1CC[C@]2(O)C(=O)COP(=O)(O)O | 1%[12.7 µM] | · | · | 19% | · | ·
CCOC(=O)C1=C(c2ccccc2)N=c2s/c(=C\c3ccc(O)cc3)c(=O)n2C1c1cccs1 (stereo unspecified) | ? | -2 | 8.9µM*[quencher] | -6% | ? | 32µM*
Cc1ccc(S(=O)(=O)N/N=C2\C(=O)C3(C)CCC2C3(C)C)cc1 (stereo unspecified) | 14µM* | -2 | -3% | 19% | 0% | -3%
O=C(O)CCn1c(-c2ccccc2)cc2c1CCCC2=O | 50µM* | 0 | 4% | -16% | 9% | -3%
Oc1c(C=C2N=c3ccccc3=N2)sc(=S)n1-c1ccccc1 | -3%[59 µM] | -2 | 1% | 79µM* | 3% | 5%
O=S(=O)(NCc1ccccc1)[C@@H]1CC2C=CC1C2 (stereo partly specified) | 8%[0.501 µM] | · | · | · | · | ·
O=C(Nc1ccc(Cl)cc1)C1CCC(CNS(=O)(=O)c2ccc(Br)s2)CC1 (stereo unspecified) | -3%[59 µM] | · | -17% | · | 9% | ?
CCN(CC)CCN(C(=O)c1ccc2c(c1)CCCC2)c1nc2cc(OC)c(OC)cc2s1 | 50µM* | -3 | · | -22% | · | ·
Cc1nc2nc(-c3ccc(Cl)cc3Cl)nn2c(C)c1CCC(=O)Nc1ccc(F)cc1 | 6%[59 µM] | · | 2% | · | 1% | 3%
O=C(NCc1noc2ccccc12)Nc1ccc(F)cc1F | -2%[59 µM] | · | -10% | · | -6% | -2%
O=C(CSc1ncn[nH]1)Nc1ccc(Cl)c(S(=O)(=O)N2CCOCC2)c1 | 50µM* | 1 | -4% | 11% | 0% | 6%
OC(CN1CCCCC1)Cn1c2ccccc2c2cc(Br)ccc21 (stereo unspecified) | -9% | 2 | · | -9% | · | ·
Cc1ccc(N=Nc2c(C)[nH]n(C(N)=S)c2=O)cc1C | 2%[59 µM] | 3 | -4% | -20% | 4.5µM* | 5%
Cc1ccc(NC(=O)CSc2cn[nH]n2)cc1 | 50µM* | 3 | · | 16% | · | ·
CCCn1c(=O)c2sccc2n2c(CCCC(=O)Nc3ccc(Oc4ccccc4)cc3)nnc12 | 12%[59 µM] | · | -25% | · | -9% | 0%
Cc1cccc(CSc2ccc(S(=O)(=O)N3CCCC3)cn2)c1 | 14µM* | · | · | · | · | ·
C/C(=N\Nc1nc(-c2ccc(C)cc2)nc2ccccc12)c1ccc([N+](=O)[O-])cc1 | 56%[59 µM] | 0 | -8% | 4% | -5% | 1%
CCc1cccc(C)c1NC(=O)c1ccc2c(c1)CCN2S(C)(=O)=O | 10% | 2 | · | 12% | · | ·
CCOc1c(Cl)cc(CNc2ccc(N3CCCC3)cc2)cc1OC | 2.8µM* | -30 | ? | 79µM* | 3.2µM* | 7.9µM*
C[N+](C)(C)CCCCCC[N+](C)(C)C | 43%[12.7 µM] | 8 | 3% | 19% | -3% | 10%
COC(=O)C(C)Sc1nc2c(c(=O)[nH]c(=O)n2C)n1CCC(C)C (stereo unspecified) | -10%[59 µM] | 4 | 4% | -8% | -4% | 14%
CCCC1=Nc2cc(C(=O)NCc3ccc(OC)cc3)ccc2Sc2ccc(C)cc21 | 8%[59 µM] | · | -16% | · | -3% | -8%
SMILES | G9a block | Coupling enz | Tau fluor counter | Sfp PPTase inh | Tau ThT inhib | Tau FP inhib
Cc1cccc(N2CCN(S(=O)(=O)c3cccc4nonc34)CC2C)c1 (stereo unspecified) | 35µM* | 0 | ? | 13% | 4% | -8%
O=C(CON=C1c2ccccc2-c2ccccc21)NC12CC3CC(CC(C3)C1)C2 | 21%[59 µM] | 2 | -8% | -5% | -11% | 8%
CC1=C(C(=O)N2CCOCC2)C(c2c(C)cc(C)cc2C)NC(=S)N1 (stereo unspecified) | -44% | 1 | -1% | -3% | -3% | -9%
O=S(=O)(c1ccccc1)c1nc(-c2ccco2)oc1NCc1ccco1 | ? | 0 | -8% | -7% | -2% | 1%
Cc1ccccc1NC(=O)CC(NCc1cccnc1)C(=O)O (stereo unspecified) | ? | · | -11% | · | -10% | -9%
Cc1cc(C(=O)NNC(=O)c2cccc(C(F)(F)F)c2)no1 | 1% | 4 | 5% | 8% | 8% | 1%
C[n+]1nc(Nc2ccccc2)sc1-c1ccc(O)cc1 | ? | 2 | · | 10% | · | ·
Cc1cc(Cl)ccc1NNC(=O)c1c(C)noc1C | 2.8µM* | 0 | -11% | 0% | ? | -5%
Cc1cc(C(=O)CSc2nc3ccccc3[nH]2)c(C)n1Cc1ccco1 | 14µM* | 0 | -30% | -10% | -13% | -18%
Cc1ccc2sc(-c3ccc(N)cc3)nc2c1 | ? | · | ? | · | 4.5µM* | 4%
COc1cc(C(=S)N2CCC(C(N)=O)CC2)ccc1O | ? | 3 | -1% | 20µM* | 5% | 3%
COc1ccc(NC(=O)c2cc(-c3ccccc3O)no2)cc1 | 13µM* | · | ? | · | ? | 13%
COc1ccc(N2C(=O)CC(NCCNc3ccc([N+](=O)[O-])cn3)C2=O)cc1 (stereo unspecified) | 6.3µM* | 0 | -4% | -10% | -12% | 2%
COc1ccc(-n2c(CCc3ccccc3)nnc2SCC(=O)c2ccc(Cl)cc2)cc1 | ? | -1 | 4% | -8% | 6% | 9%
COC(=O)c1c(NC(=S)NN2CCN(C)CC2)sc2c1CCC(C)C2 (stereo unspecified) | 45µM* | 1 | -7% | ? | -11% | 2%
COc1ccc(Nc2nc(N)nc(CSc3nnc(C)s3)n2)cc1 | 12%[59 µM] | 9 | 5% | 7% | -9% | 4%
CCCCCNC(=O)c1c[nH]c2ccc(S(=O)(=O)N3CCC(C)CC3)cc2c1=O | 2%[59 µM] | · | ? | · | 12% | 7.9µM*
COC(=O)c1sc2nc(CSc3ccc(Br)cc3)[nH]c(=O)c2c1C | · | 1 | -27% | -2% | ? | 1%
CCOCCCNC(=O)C1CCN(S(=O)(=O)c2ccc3nc4c(c(C(=O)O)c3c2)CCCCC4)CC1 | -12% | 2 | · | 12% | · | ·

Screens from PubChem BioAssay.
